An excerpt weighted towards active compounds, which were near 22% of everything screened.
CYP2C19 inh: inhibitors of human CYP2C19 | AID 778 | P33261 | inhibition, % at 5 µM | 21% of 96,000 active | CYP2C19 Supersomes, luciferin-H EGE luminescence, 30 min;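 active = CYP2C19 inhibition above a set limit at 5 µM in the primary screen, cut at about 50% in these data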
Target sequence (P33261 whole entry, looked up): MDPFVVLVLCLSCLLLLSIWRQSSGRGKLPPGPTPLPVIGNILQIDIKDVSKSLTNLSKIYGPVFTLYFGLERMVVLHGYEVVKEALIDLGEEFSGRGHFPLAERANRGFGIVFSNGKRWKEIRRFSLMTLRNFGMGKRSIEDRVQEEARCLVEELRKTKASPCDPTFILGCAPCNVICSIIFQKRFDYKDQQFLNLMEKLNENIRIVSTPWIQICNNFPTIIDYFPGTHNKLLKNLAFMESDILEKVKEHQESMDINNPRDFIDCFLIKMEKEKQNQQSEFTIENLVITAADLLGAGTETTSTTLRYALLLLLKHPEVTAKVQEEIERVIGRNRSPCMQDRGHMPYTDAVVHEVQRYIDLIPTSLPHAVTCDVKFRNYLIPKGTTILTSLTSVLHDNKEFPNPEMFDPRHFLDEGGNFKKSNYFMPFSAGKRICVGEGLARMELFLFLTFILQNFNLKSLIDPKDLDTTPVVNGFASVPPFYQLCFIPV
Measles CPE: protection of cells from measles virus | Measles virus-infected cells, CPE protection, absorbance | protection (pct of control), % at 4 µM | 1.5% of 140,000 active | AID 841; in the data active = protection mostly above about 24%, no sharp cut-off; inactive = mostly below about 26%
CYP2C9 act: activators of human CYP2C9 | activation factor at 5 µM | 1.4% of 96,000 active | recombinant CYP2C9, luciferin-H conversion, luminescence; hits give high values; factor 1 = untreated enzyme, 0 = blocked | P11712;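 active = activation factor of 2 or more for CYP2C9 at a 5 µM dose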
CYP2C19 act: activators of human cytochrome P450 2C19; recombinant CYP2C19, luciferin-H EGE luminescence; hits give high values; 0 = fully inhibited enzyme, 1 = untreated enzyme; P33261; activation factor at 5 µM; 96,000 tested, under 10 active;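 active = activation factor of at least 2 at 5 µM in the primary screen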
CYP2C9 inh: inhibitors of human CYP2C9; 20% of 96,000 active; inhibition, % at 5 µM; CYP2C9 Supersomes, luciferin-H conversion, luminescence; P11712; AID 777;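 active = blocking of liver enzyme CYP2C9 beyond about 50% at 5 µM, limit read from the data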
Hits are given with their value.

Cc1cccc(C)c1NC(=O)CN(C)CC(=O)Nc1ccc(C#N)c(Cl)c1 was read as CYP2C19 inh inactive, Measles CPE inactive, CYP2C9 act inactive, CYP2C19 act inactive and CYP2C9 inh 53.
`Oc1ccc(/C=N/NP(=S)(c2ccccc2)c2ccccc2)cc1O` gave CYP2C19 inh 90, Measles CPE inactive, CYP2C9 act inactive, CYP2C19 act inactive and CYP2C9 inh 99.
COC(=O)C(C)Oc1cc(C)cc2oc(=O)c3c(c12)CCCC3 (stereo not drawn) was read as CYP2C19 inh 55, Measles CPE inactive, CYP2C9 act inactive, CYP2C19 act inactive and CYP2C9 inh 92.
Screening CN(C)C(=O)Oc1ccc(-c2cn3cc(Cl)ccc3n2)cc1 returned Measles CPE inactive.
`O=C1C2CCCN2C(c2ccncc2)N1c1ccc(Cl)c(Cl)c1` (stereo not drawn) gave CYP2C19 inh 68, Measles CPE inactive, CYP2C9 act inactive, CYP2C19 act inactive and CYP2C9 inh 88.
For O=c1[nH]c(=O)n(CCC2=CCCCC2)c(O)c1C=NCc1cccnc1 the results were CYP2C19 inh inactive, Measles CPE inactive, CYP2C9 act inactive, CYP2C19 act inactive and CYP2C9 inh inactive.
For COc1ccccc1N1CCN(Cc2c(F)cccc2F)CC1 the results were CYP2C19 inh 58, Measles CPE inactive, CYP2C9 act inactive, CYP2C19 act inactive and CYP2C9 inh inactive.
CCOC(=O)c1sc(/N=C/c2c(O)n(-c3ccccc3)c(=O)[nH]c2=O)c(C#N)c1C was read as CYP2C19 inh inactive, Measles CPE inactive, CYP2C9 act inactive, CYP2C19 act inactive and CYP2C9 inh inactive.
Screening Cc1cccc(CSc2nc3c(cc2C#N)CN(C)CC3)c1 returned CYP2C19 inh 70, Measles CPE inactive, CYP2C9 act inactive, CYP2C19 act inactive and CYP2C9 inh inactive.
N=c1c2c(n(Cc3ccc(Cl)cc3Cl)c3c1CCC3)CCCC2 was read as CYP2C19 inh inactive, Measles CPE inactive, CYP2C9 act inactive, CYP2C19 act inactive and CYP2C9 inh inactive.
Screening CCOC(=O)c1c(NC(=O)C(c2ccccc2)c2ccccc2)sc2c1C1CCN2CC1 returned CYP2C19 inh inactive, Measles CPE inactive, CYP2C9 act inactive, CYP2C19 act inactive and CYP2C9 inh 63.
Oc1ccc(/C=N/NP(=S)(c2ccccc2)c2ccccc2)c(O)c1O was read as CYP2C19 inh 83, Measles CPE inactive, CYP2C9 act inactive, CYP2C19 act inactive and CYP2C9 inh 96.
COc1cccc(N2CCN(Cc3cccc(Cl)c3)CC2)c1 was read as CYP2C19 inh 95, Measles CPE inactive, CYP2C9 act inactive, CYP2C19 act inactive and CYP2C9 inh 79.
For O=c1[nH]c(=S)n(Cc2ccc(F)cc2)c(O)c1C=NCc1cccnc1 the results were CYP2C19 inh 66, Measles CPE inactive, CYP2C9 act inactive, CYP2C19 act inactive and CYP2C9 inh inactive.
CCOC(=O)C(C)Oc1cc(C)cc2oc(=O)c3c(c12)CCCC3 (stereo not drawn) was read as CYP2C19 inh inactive, Measles CPE inactive, CYP2C9 act inactive, CYP2C19 act inactive and CYP2C9 inh 78.
`CN1C(=O)N(C)C(=O)C2(Cc3c(nc4ccccn4c3=O)N3CCc4ccccc4C32)C1=O` (stereo not drawn) gave CYP2C19 inh inactive, Measles CPE 40, CYP2C9 act inactive, CYP2C19 act inactive and CYP2C9 inh inactive.
Screening CCn1c(O)c(C=Nc2ccc(N3CCOCC3)cc2)c(=O)n(CC)c1=S returned CYP2C19 inh inactive, Measles CPE 35, CYP2C9 act inactive, CYP2C19 act inactive and CYP2C9 inh inactive.
For CC[n+]1c(/C=C/N(C)c2ccccc2)sc2ccc(Cl)cc21 the results were CYP2C19 inh inactive, Measles CPE inactive, CYP2C9 act inactive, CYP2C19 act inactive and CYP2C9 inh inactive.
Cc1cc(C)c(C2=NOC(O)(C(F)(F)F)C2)c(=O)[nH]1 (stereo not drawn) was read as CYP2C19 inh inactive, Measles CPE 27, CYP2C9 act inactive, CYP2C19 act inactive and CYP2C9 inh inactive.
`CCCCc1ccc2[nH]cc(CCN)c2c1` gave CYP2C19 inh inactive, Measles CPE inactive, CYP2C9 act inactive, CYP2C19 act inactive and CYP2C9 inh 63.
Screening CCSc1cc(C2C(C#N)=C(N)Oc3n[nH]c(C)c32)c(C)o1 (stereo not drawn) returned CYP2C19 inh 92, Measles CPE inactive, CYP2C9 act inactive, CYP2C19 act inactive and CYP2C9 inh 67.
CCCOP(=O)(O)c1c([N+](=O)[O-])cc(C(F)(F)F)cc1[N+](=O)[O-] (tested in a mixture with another compound) was read as CYP2C19 inh inactive, Measles CPE inactive, CYP2C9 act inactive, CYP2C19 act inactive and CYP2C9 inh inactive.
COc1cccc(N2CCN(Cc3ccc(Cl)cc3)CC2)c1 was read as CYP2C19 inh 88, Measles CPE inactive, CYP2C9 act inactive, CYP2C19 act inactive and CYP2C9 inh 72.
`CCOP(=O)(OCC)C(c1ccccc1)N(C)C=O` (stereo not drawn) gave CYP2C19 inh inactive, Measles CPE inactive, CYP2C9 act inactive, CYP2C19 act inactive and CYP2C9 inh inactive.
C=Cn1ccnc1P(=S)(c1c(C)nn(-c2ccccc2)c1C)c1nccn1C=C was read as CYP2C19 inh inactive, Measles CPE inactive, CYP2C9 act inactive, CYP2C19 act inactive and CYP2C9 inh inactive.
`COC(=O)C(C)Oc1cc(C)cc2oc(=O)c3c(c12)CCC3` (stereo not drawn) gave CYP2C19 inh 72, Measles CPE inactive, CYP2C9 act inactive, CYP2C19 act inactive and CYP2C9 inh 92.
Screening CN(C)C(=O)Oc1cccc(-c2cn3cc(Cl)ccc3n2)c1 returned Measles CPE 45.
For CCCNC(=O)N1C2CCC1CC(O)(c1cccnc1)C2 (stereo not drawn) the results were CYP2C19 inh inactive, Measles CPE inactive, CYP2C9 act inactive, CYP2C19 act inactive and CYP2C9 inh inactive.
Screening O=P(Nc1ccccc1)(Nc1ccccc1)Oc1ccc(Cl)cc1 returned CYP2C19 inh 86, Measles CPE inactive, CYP2C9 act inactive, CYP2C19 act inactive and CYP2C9 inh 81.
For COc1ccccc1N1CCN(Cc2cccc(OC)c2O)CC1 the results were CYP2C19 inh 52, Measles CPE inactive, CYP2C9 act inactive, CYP2C19 act inactive and CYP2C9 inh inactive.
`CCOP(=O)(C#CC(C)(C)C)C(C)(O)c1ccccc1` (stereo not drawn) gave CYP2C19 inh inactive, Measles CPE inactive, CYP2C9 act inactive, CYP2C19 act inactive and CYP2C9 inh inactive.
NCCc1c[nH]c2ccccc12 was read as Measles CPE inactive.
Cc1cc(OCC(=O)OC(C)C)c2c3c(c(=O)oc2c1)CCCC3 was read as CYP2C19 inh inactive, Measles CPE inactive, CYP2C9 act inactive, CYP2C19 act inactive and CYP2C9 inh inactive.
Screening CCn1c(O)c(C=Nc2ccc(N3CCOCC3)c(Br)c2)c(=O)n(CC)c1=S returned CYP2C19 inh inactive, Measles CPE inactive, CYP2C9 act inactive, CYP2C19 act inactive and CYP2C9 inh inactive.

Source: PubChem (several laboratories)
